Here are results for 14 molecules from PubChem BioAssay (NCI).

Assay in all cases: NCI-60 one-dose screen, 48 h (100 = growth as untreated, 0 = no growth, -100 = all killed)
Common to all, as to details: 10 µM unless noted

Experiment [1] deals with RPMI-8226 leukemia.
Experiment [2] concerns OVCAR-8 ovarian.
For experiment [3], the system named is OVCAR-5 ovarian.
For experiment [4], the system named is OVCAR-4 ovarian.
For experiment [5], the system named is SK-OV-3 ovarian.
For experiment [6], the system named is IGROV1 ovarian.
Experiment [7] concerns OVCAR-3 ovarian.
Experiment [8] concerns HS 578T breast.
Experiment [9] has as its system NCI/ADR-RES ovarian.

This is part of a sample that, as a whole, favours compounds with a hit. Of some 83,000 tested, about 20% had one in any assay.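 Activity criterion: percent growth below 10, measured after cells in 96-well plates were exposed to a single compound concentration for 48 hours.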 A number with no mark means an inactive call. Calls of active or inactive are those of the source.

On to `O=C(/C=C/c1ccccc1)n1c(-c2ccc(Cl)cc2)nc2ccccc21`, for which the growth in [1] is -31.1% (active); in experiment [2], -31.3% (active); in experiment [3], -48.1% (active); in [4] it was 30%; in experiment [5] it was 24%; in experiment [6], 10.4%. Moreover, the growth in [7] is -57.2% (active); in experiment [8] it was 20%; in [9], 10.8%.
Consider `CCN(CC)S(=O)(=O)c1ccc2[nH]c(=O)cc(C(=O)Nc3ccc(OC)cc3OC)c2c1`, for which the growth in [1] was 108%; in experiment [2] it was 109%; in [3], 100%; in experiment [4] it was 115%; in [5], 108%; in experiment [6] it was 34.4%. Moreover, the growth was 118% in experiment [7], 103% in experiment [8] and 99.6% in experiment [9].
Regarding `Cc1ccc2c(c1)C(C)Cc1c(ncnc1-n1cnc3ccccc31)N2C` (centres undefined), the growth in experiment [1] was 21.8%; in experiment [2], 21.3%; in [3], 42.8%; in [4] it was 30%; in experiment [5], 43.5%; in experiment [6], 37.6%. Further, the growth in experiment [7] is -34.7% (active); in [8], 8.03% (active); in experiment [9], 17%.
`Cc1nc2scc(-c3ccccc3)n2c(=O)c1CCO`: the growth in [1] is 102%; in experiment [2] it was 109%; in experiment [3], 109%; in experiment [4] it was 93.8%; in experiment [5], 105%; in experiment [6], 98.1%. The results for the growth in experiment [7] and in [9] were 100% and 112%, respectively.
In the case of `O=C(Nc1ccc(F)c(Cl)c1)c1n[nH]c(=O)c2ccccc12`, the growth in experiment [1] was 119%; in [2], 95.4%; in experiment [3], 107%; in experiment [4], 96.1%; in experiment [5] it was 119%; in [6], 8.17% (active). The growth in [7] is 94.6%; in experiment [8] it was 129%; in experiment [9] it was 112%.
Regarding `CC1CCc2c(sc(NC(=O)CSc3nnc4ccccn34)c2C(N)=O)C1` (centres undefined), the growth in experiment [1] was 119%; in experiment [2], 109%; in experiment [3], 99.7%; in [4], 114%; in [5] it was 131%; in [6], 33.8%. Also, the growth in [7] is 104%; in experiment [9] it was 118%.
For `c1ccc([P+](CCC[P+](c2ccccc2)(c2ccccc2)c2ccccc2)(c2ccccc2)c2ccccc2)cc1`, the growth was 1.19% (active) in [1]; 70.6% in experiment [2]; 89.7% in [3]; 66.7% in experiment [4]; 93.2% in experiment [5]; 59.1% in experiment [6]. The values for the growth in experiment [7], in [8] and in [9] were 54.1%, 94.8% and 104%, respectively.
Regarding `CN(C)c1ccc(-c2ccc(-c3ccc(C(=N)N)cn3)o2)cc1`, the growth in experiment [1] was -43.4% (active); in [2] it was -54.7% (active); in experiment [3] it was -25% (active); in experiment [4] it was -17.3% (active); in [5], -24.4% (active); in [6] it was -26.8% (active). For the same molecule, the figures for the growth in [7], in experiment [8] and in [9] were -96.7% (active), -19.7% (active) and 22.5%, respectively.
Consider `CC1Cc2c(N(C)C)ncnc2N(C)c2ccc(O)cc21` (centres undefined), for which the growth in experiment [1] was 82.9%; in experiment [2] it was 103%; in experiment [3], 99.4%; in experiment [4] it was 84.6%; in experiment [5], 86%; in experiment [6] it was 93.6%. Further, the figures for the growth in [7], in experiment [8] and in experiment [9] were 88.8%, 76.2% and 84.2%, respectively.
Consider `Cn1cc(C=O)c2ccccc21`, for which the growth in [1] is 98.4%; in [2], 95.2%; in experiment [3], 101%; in experiment [4], 101%; in experiment [5], 101%; in [6], 88.6%. In addition, the growth in [7] is 106%; in experiment [8], 107%; in experiment [9], 100%.
Consider `O=C(c1ccccc1)C(Cl)C(Cl)c1ccccc1` (centres undefined), for which the growth in [1] is -5.33% (active); in experiment [2] it was -1.77% (active); in [3] it was 113%; in experiment [4], 41.2%; in [7], 2.77% (active); in [8] it was 83.7%. Further, the growth in experiment [9] is 80.2%.
As for `COC(=O)c1ccc(C)cc1`, the growth is 102% in [1]; 103% in experiment [2]; 110% in [3]; 105% in [4]; 99.6% in experiment [5]; 106% in experiment [7]. For the same molecule, the growth in [8] was 99.5%; in [9], 106%.
Take `CCC(=O)Nc1ccccc1C#C/C=C\C#Cc1ccccc1SC`: the growth in experiment [1] was 20.1%; in experiment [2] it was 144%; in experiment [3] it was 69.1%; in experiment [4] it was 74.6%; in experiment [5], 78.1%; in experiment [7] it was 65%. The growth was -34.3% (active) in experiment [8] and 49.9% in experiment [9].
With `COc1cc(/C=C2\CCCC3=C2NC(C)=NC3c2cc(OC)c(OC)c(OC)c2)cc(OC)c1OC` (centres undefined), the growth in [1] was -15.1% (active); in experiment [2] it was 5.87% (active); in [3], 10.8%; in [4], 42.2%; in experiment [6], 30.7%; in experiment [7] it was 28%. Moreover, the values for the growth in experiment [8] and in [9] were 48.6% and 14.5%, respectively.
